Measured values reported in the supplement of paper PMC10849652.
Of roughly 8,800 targets only a part is listed; those with a hit were picked by preference. About 0.5% of all pairs of compound and target were hits. Values without a mark were called inactive.

Assays:
Experiment in all cases: log2 fold change, soluble protein after heating vs DMSO (PISA); higher = thermal stabilisation; K562 lysate, 10 uM; active = over 0.2 and 3.5 SD of the protein, either way, in both replicates (recomputed)
barasertib = compound: CCN(CCCOc1ccc2c(Nc3cc(CC(=O)Nc4cccc(F)c4)[nH]n3)ncnc2c1)CCOP(=O)(O)O [barasertib]
Outline: (§1)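 Thermal stability, expressed as log-two fold change relative to solvent controls, is given from duplicates. Crude K562 extract in PBS pH 7.4 with 1 mM MgCl2, at 1 mg/mL protein, was treated with 10 μM compound for 30 min and heated in aliquots for 3 min across 48°C-58°C. After pooling, adjustment to 0.5% NP-40 at 4°C and centrifugation at 21,000xg for 90 min, supernatant protein was measured by TMTpro 16plex LC-MS/MS with channel sums equalised.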

[1] = compound: CC[C@@H]1C(=O)N(C)c2cnc(Nc3ccc(C(=O)NC4CCN(C)CC4)cc3OC)nc2N1C1CCCC1
Outline: as §1

[2] = compound: CCn1c(C(=O)N(C2CC2)C2CC2)cc2c3c(ncn3C)c(Nc3cc(C)n(C)n3)nc21
Outline: as §1

saracatinib = compound: CN1CCN(CCOc2cc(OC3CCOCC3)c3c(Nc4c(Cl)ccc5c4OCO5)ncnc3c2)CC1 [saracatinib]
Outline: as §1

sotrastaurin = compound: CN1CCN(c2nc(C3=C(c4c[nH]c5ccccc45)C(=O)NC3=O)c3ccccc3n2)CC1 [sotrastaurin]
Outline: as §1

vemurafenib = compound: CCCS(=O)(=O)Nc1ccc(F)c(C(=O)c2c[nH]c3ncc(-c4ccc(Cl)cc4)cc23)c1F [vemurafenib]
Outline: as §1

[3] = compound: CCn1cc(-c2ccnc3[nH]c(-c4cccc(CN(C)C)c4)cc23)c(-c2ccc(NC(=O)N(C)C)cc2)n1
Outline: as §1

[4] = compound: CN1CCC(CNc2ccc3ncc(-c4cccc(OC(F)(F)F)c4)n3n2)CC1
Outline: as §1

[5] = compound: CCCS(=O)(=O)Nc1ccc(F)c(C(=O)c2c[nH]c3ncc(Cl)cc23)c1F
Outline: as §1

volasertib = compound: CC[C@@H]1C(=O)N(C)c2cnc(Nc3ccc(C(=O)N[C@H]4CC[C@H](N5CCN(CC6CC6)CC5)CC4)cc3OC)nc2N1C(C)C [volasertib]
Outline: as §1

UniProt Q53HL2, sequence (Q53HL2 whole entry, looked up): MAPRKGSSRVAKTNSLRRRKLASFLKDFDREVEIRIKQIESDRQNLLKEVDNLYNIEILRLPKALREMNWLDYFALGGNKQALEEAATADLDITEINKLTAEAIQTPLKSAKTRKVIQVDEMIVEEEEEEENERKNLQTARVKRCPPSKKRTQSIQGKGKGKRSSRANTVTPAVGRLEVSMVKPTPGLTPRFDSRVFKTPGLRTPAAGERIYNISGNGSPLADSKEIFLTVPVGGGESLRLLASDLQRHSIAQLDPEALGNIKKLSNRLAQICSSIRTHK
UniProt Q9C0D2, sequence (Q9C0D2 whole entry, looked up): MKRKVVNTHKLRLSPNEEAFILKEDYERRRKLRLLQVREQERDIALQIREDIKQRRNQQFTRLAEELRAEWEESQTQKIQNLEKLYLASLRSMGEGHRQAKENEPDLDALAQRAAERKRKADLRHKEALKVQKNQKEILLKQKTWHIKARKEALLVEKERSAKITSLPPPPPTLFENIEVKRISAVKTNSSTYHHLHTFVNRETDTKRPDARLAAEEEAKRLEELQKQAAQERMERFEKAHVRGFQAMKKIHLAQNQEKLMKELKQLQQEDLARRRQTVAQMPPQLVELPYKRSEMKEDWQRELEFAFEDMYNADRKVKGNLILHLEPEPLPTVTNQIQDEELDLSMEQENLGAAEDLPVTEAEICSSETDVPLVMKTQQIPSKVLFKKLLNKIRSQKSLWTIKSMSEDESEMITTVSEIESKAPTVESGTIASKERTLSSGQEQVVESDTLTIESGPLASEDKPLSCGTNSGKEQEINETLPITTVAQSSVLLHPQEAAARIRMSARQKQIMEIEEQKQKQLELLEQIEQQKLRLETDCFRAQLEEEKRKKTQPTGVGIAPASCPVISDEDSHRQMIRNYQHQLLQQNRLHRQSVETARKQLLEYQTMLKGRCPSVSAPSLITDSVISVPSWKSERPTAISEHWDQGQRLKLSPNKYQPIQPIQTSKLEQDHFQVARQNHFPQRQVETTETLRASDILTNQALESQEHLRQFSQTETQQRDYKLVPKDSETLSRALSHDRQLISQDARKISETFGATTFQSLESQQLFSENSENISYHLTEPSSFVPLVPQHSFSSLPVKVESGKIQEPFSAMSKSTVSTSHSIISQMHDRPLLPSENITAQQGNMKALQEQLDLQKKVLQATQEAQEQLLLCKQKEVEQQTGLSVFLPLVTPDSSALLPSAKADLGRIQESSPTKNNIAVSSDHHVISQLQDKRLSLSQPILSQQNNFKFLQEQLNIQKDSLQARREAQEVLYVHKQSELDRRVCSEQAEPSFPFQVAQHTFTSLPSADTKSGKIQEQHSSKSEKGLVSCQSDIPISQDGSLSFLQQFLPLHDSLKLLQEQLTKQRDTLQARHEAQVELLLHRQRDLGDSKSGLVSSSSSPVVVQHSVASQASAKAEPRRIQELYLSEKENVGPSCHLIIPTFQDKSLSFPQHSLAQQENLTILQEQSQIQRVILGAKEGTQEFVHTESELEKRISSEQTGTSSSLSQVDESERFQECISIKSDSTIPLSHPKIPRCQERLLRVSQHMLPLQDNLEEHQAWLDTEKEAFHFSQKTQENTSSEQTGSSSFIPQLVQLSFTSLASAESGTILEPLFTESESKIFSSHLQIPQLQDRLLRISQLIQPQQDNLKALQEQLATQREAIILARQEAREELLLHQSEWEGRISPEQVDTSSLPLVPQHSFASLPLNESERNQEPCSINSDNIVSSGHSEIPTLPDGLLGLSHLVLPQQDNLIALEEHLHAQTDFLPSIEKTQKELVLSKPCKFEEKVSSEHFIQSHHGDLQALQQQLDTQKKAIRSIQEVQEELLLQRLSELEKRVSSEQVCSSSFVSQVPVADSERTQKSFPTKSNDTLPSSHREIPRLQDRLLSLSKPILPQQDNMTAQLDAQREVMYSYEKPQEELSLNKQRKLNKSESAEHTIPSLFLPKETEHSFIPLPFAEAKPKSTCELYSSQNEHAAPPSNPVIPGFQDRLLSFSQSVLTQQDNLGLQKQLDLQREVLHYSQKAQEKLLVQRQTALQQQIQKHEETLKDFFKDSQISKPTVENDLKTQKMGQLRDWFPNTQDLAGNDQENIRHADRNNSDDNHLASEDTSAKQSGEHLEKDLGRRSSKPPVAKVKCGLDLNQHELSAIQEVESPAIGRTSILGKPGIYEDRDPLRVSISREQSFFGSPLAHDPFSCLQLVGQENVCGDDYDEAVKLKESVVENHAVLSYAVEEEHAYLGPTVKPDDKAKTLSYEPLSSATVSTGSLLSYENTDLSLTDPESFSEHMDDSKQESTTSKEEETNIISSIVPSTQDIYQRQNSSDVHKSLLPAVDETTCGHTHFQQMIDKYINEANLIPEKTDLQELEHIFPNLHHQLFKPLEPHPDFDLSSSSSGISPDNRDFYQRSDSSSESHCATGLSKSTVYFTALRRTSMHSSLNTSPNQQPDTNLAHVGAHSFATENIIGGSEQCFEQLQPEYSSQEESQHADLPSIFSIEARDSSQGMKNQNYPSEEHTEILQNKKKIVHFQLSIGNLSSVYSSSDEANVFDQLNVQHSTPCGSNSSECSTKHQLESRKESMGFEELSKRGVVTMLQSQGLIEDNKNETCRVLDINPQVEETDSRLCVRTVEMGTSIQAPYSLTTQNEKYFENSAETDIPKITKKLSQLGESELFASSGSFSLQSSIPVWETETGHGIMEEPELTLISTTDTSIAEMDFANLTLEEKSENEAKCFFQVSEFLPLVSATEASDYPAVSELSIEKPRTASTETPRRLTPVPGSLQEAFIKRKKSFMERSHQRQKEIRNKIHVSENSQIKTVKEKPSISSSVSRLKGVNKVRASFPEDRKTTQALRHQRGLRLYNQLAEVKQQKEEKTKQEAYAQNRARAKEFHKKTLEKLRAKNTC
UniProt Q7Z4R8, sequence (Q7Z4R8 whole entry, looked up): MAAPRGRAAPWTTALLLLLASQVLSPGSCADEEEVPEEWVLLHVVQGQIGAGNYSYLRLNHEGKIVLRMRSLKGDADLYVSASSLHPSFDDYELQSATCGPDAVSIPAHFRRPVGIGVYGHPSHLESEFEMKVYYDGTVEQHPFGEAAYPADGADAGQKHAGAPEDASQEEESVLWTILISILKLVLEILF
UniProt Q16581, sequence (Q16581 whole entry, looked up): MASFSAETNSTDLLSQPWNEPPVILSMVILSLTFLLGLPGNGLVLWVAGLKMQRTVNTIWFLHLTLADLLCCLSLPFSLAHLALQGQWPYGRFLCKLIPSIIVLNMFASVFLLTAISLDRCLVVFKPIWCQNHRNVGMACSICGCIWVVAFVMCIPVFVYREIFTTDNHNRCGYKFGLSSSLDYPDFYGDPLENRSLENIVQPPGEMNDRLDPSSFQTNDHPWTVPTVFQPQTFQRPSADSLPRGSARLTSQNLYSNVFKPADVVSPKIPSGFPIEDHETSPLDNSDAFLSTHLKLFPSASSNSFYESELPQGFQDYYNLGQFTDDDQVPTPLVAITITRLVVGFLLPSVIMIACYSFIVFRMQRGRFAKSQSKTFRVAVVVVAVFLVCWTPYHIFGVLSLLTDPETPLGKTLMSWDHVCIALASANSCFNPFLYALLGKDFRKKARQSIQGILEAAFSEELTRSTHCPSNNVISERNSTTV
UniProt P30304, sequence (P30304 whole entry, looked up): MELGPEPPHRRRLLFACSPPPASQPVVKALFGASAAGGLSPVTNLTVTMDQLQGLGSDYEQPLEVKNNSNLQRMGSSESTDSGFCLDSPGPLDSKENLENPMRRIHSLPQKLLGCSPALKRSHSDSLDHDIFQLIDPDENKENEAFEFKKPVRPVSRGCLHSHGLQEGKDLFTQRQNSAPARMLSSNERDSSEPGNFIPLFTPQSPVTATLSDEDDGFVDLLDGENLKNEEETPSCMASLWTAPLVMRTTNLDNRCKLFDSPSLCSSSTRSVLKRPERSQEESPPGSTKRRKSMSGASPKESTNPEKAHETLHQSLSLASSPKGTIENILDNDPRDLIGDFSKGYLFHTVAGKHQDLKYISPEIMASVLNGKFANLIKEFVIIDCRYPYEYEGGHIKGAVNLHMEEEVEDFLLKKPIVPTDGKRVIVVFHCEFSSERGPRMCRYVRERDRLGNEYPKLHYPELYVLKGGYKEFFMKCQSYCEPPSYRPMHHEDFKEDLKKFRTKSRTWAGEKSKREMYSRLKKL
UniProt Q6P4H8, sequence (Q6P4H8 whole entry, looked up): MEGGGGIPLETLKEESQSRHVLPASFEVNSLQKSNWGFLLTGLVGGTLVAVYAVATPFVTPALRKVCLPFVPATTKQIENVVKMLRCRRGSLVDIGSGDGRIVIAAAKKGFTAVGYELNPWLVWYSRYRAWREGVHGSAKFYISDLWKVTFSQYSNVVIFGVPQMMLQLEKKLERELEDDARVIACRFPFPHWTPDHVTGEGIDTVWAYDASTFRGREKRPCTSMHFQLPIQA
UniProt Q8IYX8, sequence (Q8IYX8 whole entry, looked up): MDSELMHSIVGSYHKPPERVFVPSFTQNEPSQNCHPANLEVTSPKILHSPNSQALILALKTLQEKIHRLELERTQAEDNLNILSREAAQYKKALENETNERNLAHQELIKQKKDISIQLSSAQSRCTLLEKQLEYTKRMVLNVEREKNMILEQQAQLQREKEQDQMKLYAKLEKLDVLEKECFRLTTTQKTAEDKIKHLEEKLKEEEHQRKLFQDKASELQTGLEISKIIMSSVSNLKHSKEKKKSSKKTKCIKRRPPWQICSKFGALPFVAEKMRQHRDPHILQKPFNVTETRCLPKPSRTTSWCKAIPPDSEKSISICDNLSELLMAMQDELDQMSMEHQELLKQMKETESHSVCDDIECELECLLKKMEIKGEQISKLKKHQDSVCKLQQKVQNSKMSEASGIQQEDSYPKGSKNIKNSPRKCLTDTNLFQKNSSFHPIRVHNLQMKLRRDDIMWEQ
UniProt Q9H0Y0, sequence (Q9H0Y0 whole entry, looked up): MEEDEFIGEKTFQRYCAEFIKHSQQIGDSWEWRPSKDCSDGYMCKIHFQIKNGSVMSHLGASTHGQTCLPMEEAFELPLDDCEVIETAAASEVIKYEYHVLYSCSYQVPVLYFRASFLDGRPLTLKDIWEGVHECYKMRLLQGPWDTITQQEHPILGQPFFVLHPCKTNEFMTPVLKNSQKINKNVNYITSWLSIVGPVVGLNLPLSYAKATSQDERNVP

| Target | log2 fold change (barasertib) | log2 fold change [1] | log2 fold change [2] | log2 fold change (saracatinib) | log2 fold change (sotrastaurin) | log2 fold change (vemurafenib) | log2 fold change [3] | log2 fold change [4] | log2 fold change [5] | log2 fold change (volasertib) |
| --- | --- | --- | --- | --- | --- | --- | --- | --- | --- | --- |
| ATPSCKMT (UniProt Q6P4H8) | -0.019 | 0.171 | 0.077 | 0.053 | -0.007 |  |  |  |  |  |
| B3GALT6 (UniProt Q96L58) | 0.002 |  | 0.115 | -0.172 | 0.067 |  |  |  |  |  |
| CDK17 isoform 2 (UniProt Q00537) | 0.011 | -0.078 | -0.007 | -0.017 | 0.03 | -0.115 | 0.091 | -0.299 |  |  |
| CENPV (UniProt Q7Z7K6) | 0 | -0.033 | 0.19 |  | 0.007 | -0.104 | 0.264 | -0.004 |  |  |
| CHD4, A0A2R8Y521 |  | -0.053 | -0.342 | 0.149 |  |  |  |  | -0.315 | 0.103 |
| CASP7 isoform 3 (UniProt P55210) | 0.059 | -0.148 | -0.119 | 0.056 | -0.091 |  |  |  | -0.117 | -0.049 |
| ATE1 (UniProt O95260) | -0.051 |  |  |  | 0.021 |  | 0.082 | 0.003 | 0.061 | 0.002 |
| CAD (UniProt H7BZB3) |  | 0.144 |  |  |  | -0.063 | -0.02 | -0.027 |  |  |
| CASC1 (UniProt Q6TDU7) | 1.04 |  | -0.217 |  |  |  | 0.034 | 0.006 |  |  |
| CEP295 isoform 3 (UniProt Q9C0D2) | -0.039 | 0.052 | -0.028 |  | 0.005 |  | -0.387 | 0.001 | -0.058 | 0.043 |
| C8orf88 (UniProt P0DMB2) | -0.053 |  | 0.027 | 0.051 | -0.015 |  | 0.084 | 0.011 |  |  |
| CEP152 (UniProt O94986) | 0.106 | 0.25 | 0.008 | 0.051 | -0.039 | 0.031 | -0.009 | 0.272 |  |  |
| C3AR1 (UniProt Q16581) | -0.172 |  |  |  | -0.004 |  | -0.664 (active) | -0.286 |  |  |
| CDK11A (UniProt Q9UQ88) | 0.029 |  | 0.047 | -0.069 | -0.026 |  | 0.127 | -0.099 | -0.019 | -0.135 |
| BUD13 (UniProt Q9BRD0) | 0.092 | -0.07 | -0.037 | 0.096 | 0.025 |  | 0.076 | -0.064 |  |  |
| CCDC130 (UniProt P13994) | 0.045 | 0.036 | -0.027 |  | 0.147 |  |  |  |  |  |
| ATG4D (UniProt Q86TL0) | -0.074 | 0.055 | 0.116 | -0.188 | 0.058 |  |  |  |  |  |
| CDC14A isoform 2 (UniProt Q9UNH5) |  |  | 0.101 |  | 0.058 |  |  |  | -0.271 | 0.085 |
| CCND3 (UniProt P30281) | 0.014 | -0.056 | -0.112 | 0.086 | 0.016 |  | -0.116 | 0.075 |  |  |

| Target | log2 fold change (barasertib) | log2 fold change [1] | log2 fold change [2] | log2 fold change (saracatinib) | log2 fold change (sotrastaurin) | log2 fold change (vemurafenib) | log2 fold change [3] | log2 fold change [4] | log2 fold change [5] | log2 fold change (volasertib) |
| --- | --- | --- | --- | --- | --- | --- | --- | --- | --- | --- |
| CHD9 (UniProt Q3L8U1) |  |  | -0.139 | 0.114 | 0.17 | -0.028 | 1.88 (active) | -0.122 |  |  |
| CARHSP1 (UniProt H3BNU9) | 0.246 |  |  |  |  |  | 0.16 | -0.522 | 0.032 | -0.161 |
| ATXN2 (UniProt F8WB06) |  |  |  | -0.088 |  |  |  |  |  |  |
| BCORL1 isoform 3 (UniProt Q5H9F3) |  | -0.033 | -0.018 | -0.082 | -0.099 | 0.123 | -0.546 | 0.344 |  |  |
| CDC25A (UniProt P30304) |  |  | 0.033 | -0.022 | 0.092 |  |  |  | 0.038 | -0.053 |
| CCAR2 (UniProt G3V119) |  |  |  |  |  |  |  |  | 0.087 | -0.074 |
| CDK5RAP1 (UniProt Q96SZ6) | 0.025 | 0.059 | 0.035 | 0.026 | -0.037 | -0.03 | 0.023 | 0.026 |  |  |
| BNIP3 (UniProt Q12983) | -0.037 | 0.069 | -0.023 | 0.118 | 0.03 |  | -0.307 | 0.149 | 0.035 | 0.116 |
| CDAN1 (UniProt H3BPZ6) |  |  |  |  | 0.175 |  |  |  |  |  |
| C6orf120 (UniProt Q7Z4R8) | 0.096 |  |  | 0.004 |  |  | -0.005 | 0.049 | -0.127 | 0.051 |
| C15orf39 (UniProt Q6ZRI6) | -0.012 | -0.047 | -0.008 | 0.025 | 0.042 |  | 0.08 | 0.132 |  |  |
| CAPNS1 (UniProt U3KPR7) | 0.424 |  |  |  |  |  |  |  | -0.125 | -0.01 |
| BICRA (UniProt Q9NZM4) | 0.165 |  | -0.233 | 0.02 | 0 |  | -0.133 | -0.048 | 0.055 | 0.036 |
| CDCA8 (UniProt Q53HL2) | 0.106 | 0.051 |  | 0.171 |  | 0.025 | 0.677 (active) | -0.034 |  |  |
| BMT2 (UniProt Q1RMZ1) |  |  |  |  |  |  | 0.004 | 0.096 |  |  |
| BRAF, A0A2R8Y8E0 |  | -0.287 |  |  |  | 1.34 |  |  |  |  |
| CEP57L1 (UniProt Q8IYX8) | -0.06 | 0.227 | 0.044 | -0.065 | -0.007 |  | -0.028 | -0.066 |  |  |
| ATG10 (UniProt Q9H0Y0) | 0.092 | 0.016 | 0.012 | -0.021 | 0.038 | 0.026 | -0.021 | 0.01 |  |  |
